Cycloheximide cs = Cycloheximide Counterscreen for Small Molecule Inhibitors of Shiga Toxin; cell reporter, cycloheximide protein synthesis inhibition counterscreen; max response, %; actives 12% (n = 300,000); AID 2314, 2010; in the data active = max response mostly above about 13%, no sharp cut-off; inactive = mostly below about 14%; note: read at 38.3 µM for the half of the compounds with a filed dose
Giardia FBPA inh = qHTS Assay for Inhibitors of Fructose-1,6-bisphosphate Aldolase from Giardia Lamblia. A8B2U2. purified Giardia FBPA. Potency, µM (top dose mostly 59.6 µM), actives largely listed as inhibitors. actives 0.71% (n = 290,000); note: nearly all actives have a fitted effect of over 55% in size
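40 nM FBPA preincubated 10 min at RT with compound (up to 57.5 uM final), then substrate plus GAPDH/TPI/NAD/arsenate coupling and diaphorase/resazurin added. Fluorescence read after 20 min at RT, 525/598 nm.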
NS1 function inh = qHTS Assay for Inhibitors of Influenza NS1 Protein Function. Potency, µM (highest dose often 46.1 µM). actives 0.4% (n = 270,000). AID 2326, 2010; calls by dose curve; note: actives are rising curves; nearly all actives have a fitted effect of over 50% in size
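In this qHTS, NS1 from influenza A is expressed in budding yeast, where it slows growth. Cells are switched from glucose to 2% galactose medium (pH 6.0, -URA), treated with compound, and growth recovery is read at OD600.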
LmPK inh = qHTS Assay for Inhibitors of Leishmania Mexicana Pyruvate Kinase (LmPK) | Q27686 | purified LmPK, Kinase-Glo ATP luminescence, 1 h | Potency, µM (titrated, usually from 57.5 µM), actives largely listed as inhibitors | actives 0.37% (n = 290,000)
Target sequence (Q27686 whole entry, looked up): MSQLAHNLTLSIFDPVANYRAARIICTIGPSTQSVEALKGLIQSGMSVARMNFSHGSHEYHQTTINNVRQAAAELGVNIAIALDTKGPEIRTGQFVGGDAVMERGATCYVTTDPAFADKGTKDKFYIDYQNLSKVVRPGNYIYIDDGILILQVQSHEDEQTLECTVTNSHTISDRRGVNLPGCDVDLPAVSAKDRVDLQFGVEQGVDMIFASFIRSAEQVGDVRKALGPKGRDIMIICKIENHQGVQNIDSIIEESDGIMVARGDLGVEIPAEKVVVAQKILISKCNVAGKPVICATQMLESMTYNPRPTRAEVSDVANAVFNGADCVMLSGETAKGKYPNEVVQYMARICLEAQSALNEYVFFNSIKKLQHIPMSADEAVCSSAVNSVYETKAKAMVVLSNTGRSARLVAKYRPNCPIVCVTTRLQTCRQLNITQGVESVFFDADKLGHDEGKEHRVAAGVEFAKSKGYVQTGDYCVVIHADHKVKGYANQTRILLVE
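Purified LmPK (0.1 nM) converted ADP (0.1 mM) to ATP with PEP (0.5 mM) in imidazole buffer pH 7.2 with KCl and MgCl2, 1 h at room temperature. ATP was read by Kinase-Glo luminescence; data normalized to uninhibited and no-enzyme controls.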
Shiga toxin inh = A qHTS for Small Molecule Inhibitors of Shiga Toxin; inhibition, % at 38.7 µM; actives 9.2% (n = 290,000); Vero cells, Shiga toxin protein synthesis inhibition reporter; AID 2315, 2010; in the data active = inhibition mostly above about 28%, no sharp cut-off; inactive = mostly below about 43%
Flu NS1 inh = Assay for Inhibitors of Influenza NS1 Protein Function: Hit Validation; shares compounds with NS1 function inh; influenza NS1 function cell assay, 15-point titration; activity change, negative = inhibition, % at 32.9 µM; 1,400 tested, under 10 active; calls by dose curve
Hits are given with their value; i = inactive; ? = inconclusive; nt = not tested or not shown; ! = not active in a repeat. The list is not random: actives were taken first. Their share in the collection is about 14%. Unless noted, calls come from the whole dose curve; as a rule, active = well fitted curve in the direction sought with a large enough effect; inconclusive = small, poorly fitted or top-dose-only effect, or another doubt; inactive = no such curve, though single readings can be large; an effect the other way counts as inactive or inconclusive.

SMILES	Cycloheximide cs	Giardia FBPA inh	NS1 function inh	LmPK inh	Shiga toxin inh	Flu NS1 inh
COc1c2c(nc3ccccc13)O[C@H]([C@@](C)(O)CO)C2	nt	i	nt	nt	nt	nt
O=C(Nc1ccc(F)cc1)C1CCCN(c2cnccn2)C1 (centres undefined)	i	i	i	i	i	nt
Cc1ccc(-n2nc3c(c2NC(=O)/C=C\c2ccc4c(c2)OCO4)CSC3)cc1	i	i	16µM	i	i	i
C=CCNC(=O)C1CC(=O)N(c2ccc(OCC(=O)Nc3c(C)cccc3C)cc2)C1 (centres undefined)	i	i	?	i	i	i
CCOC(=O)C1CCN(C(=O)CN(Cc2ccccc2)S(C)(=O)=O)CC1	i	i	14µM	i	i	i
COC(=O)Cc1[nH]nc2c1C(c1ccc(O)c(OC)c1)C(C#N)=C(N)O2 (centres undefined)	i	i	10µM	i	i	?
CN1CCN(CCCNC(=O)c2ccc3c(c2)N(Cc2ccc(F)cc2)CCS3)CC1	i	i	2.8µM	i	i	i
CCC(C)C(NC(=O)c1ccccc1NC(=O)c1ccco1)C(=O)NC1CCCCC1 (centres undefined)	i	i	4.5µM	i	i	i
COc1ccccc1Nc1nc(N)nc(CSC(=S)N2CC(C)CC(C)C2)n1 (centres undefined)	i	i	10µM	i	i	?
O=C(CN1CCc2ccccc2C1)Nc1ccc(F)cc1	i	i	i	i	i	nt
CCOC(=O)C1=C(CSc2nc(-c3ccccc3)ccc2C#N)OC(N)=C(C#N)C1c1cccnc1 (centres undefined)	42	i	10µM	i	92	i
C(=N\n1cnnc1SCc1ccccc1)/c1ccco1	i	i	1.1µM	i	i	i
Cc1cc(Nc2ccc(F)cc2F)n2nc(C)nc2n1	i	i	13µM	i	i	i
CCCOc1ccc(C(=O)Nc2cc(-c3nn4c(C)nnc4s3)ccc2C)cc1	i	i	4.5µM	i	i	i
Cc1nn2c(=O)c(NC(=O)c3ccc(F)cc3)cnc2s1	i	i	i	i	i	nt
Cc1ccc(-c2ccc(/C=N/NC(=O)Cc3nnc(N)s3)o2)cc1Cl	i	i	?	i	i	i
O=C1CSCN1c1ccc(Cl)c(Cl)c1	i	i	i	i	i	nt
CC1(c2nnc(-c3cccc(Cl)c3)o2)CC(c2cccc([N+](=O)[O-])c2)=NO1 (centres undefined)	i	i	i	i	i	nt
CCOC(=O)C1=C(CSc2nc3c(cc2C#N)CN(C)CC3)OC(N)=C(C#N)C1c1ccc(F)cc1 (centres undefined)	i	?	10µM	i	i	i
CCOc1ccc(NC(=O)c2cccnc2C(=O)O)cc1	i	?	4.5µM	i	i	i
O=C(Cc1cn2ccsc2n1)NCc1ccccc1	i	i	i	i	i	nt
CCOC(=O)CC(=O)c1sc2c(c1N)c(=O)[nH]c(=O)n2-c1ccc(OC)cc1	i	i	i	i	i	nt
CN(Cc1ccccc1)c1nc(-c2ccc(F)cc2)cc(C(F)(F)F)n1	i	nt	nt	nt	i	nt
CCn1c2ccccc2c2cc(N=C3SC(CC(=O)Nc4ccccc4OC)C(=O)N3C)ccc21 (centres undefined)	i	i	4µM	i	i	i
CC(C)(C)NC(=O)CN(Cc1ccco1)C(=O)CCC(=O)Nc1nccs1	i	i	i	i	i	nt
SMILES	Cycloheximide cs	Giardia FBPA inh	NS1 function inh	LmPK inh	Shiga toxin inh	Flu NS1 inh
CN(Cc1cccc(F)c1)C(=O)c1ccc(S(=O)(=O)C(F)F)cc1	i	i	2.82µM	i	i	i
O=C(NNC(=O)c1ncc(Cl)c(Cl)c1Cl)c1ccc(F)cc1	i	nt	i	i	i	nt
CCOC(=O)CNC(=O)O[C@@H]1C(=O)c2cc(Br)ccc2O[C@H]1c1ccc2c(c1)OCO2	nt	i	nt	nt	nt	nt
COc1ccc(C(=O)C2CCCN(C(=O)c3cccc(N4CCCC4=O)c3)C2)cc1OC (centres undefined)	i	i	i	i	i	nt
C[C@@H]1C(=O)CC2C(C)(C)CCC[C@]2(C)[C@@]1(O)CCc1ccoc1 (some centres undefined)	nt	i	nt	nt	nt	nt
O=S(=O)(Nc1cccc(-c2ccc(N3CCCCCC3)nn2)c1)c1cccc(F)c1	40	i	?	i	116	i

Screens: PubChem, National Center for Advancing Translational Sciences (NCATS)
